The record followed here is PubChem BioAssay (NCI).

About 83,000 compounds went through this panel and 20% of them were active in at least one assay; those are over-represented in the sample as a whole.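 Single-dose data. Exposure time 48 hours. Values below 10 considered active.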 Unmarked numbers belong to inactive results. Active and inactive are the calls of the source.

Test systems include HCT-15 colon; HT29 colon; SNB-19 CNS; U251 CNS; PC-3 prostate; SK-MEL-5 melanoma; UACC-62 melanoma; LOX IMVI melanoma; SK-MEL-28 melanoma; SK-MEL-2 melanoma; EKVX NSCLC; SN12C renal; UO-31 renal; TK-10 renal; ACHN renal; CAKI-1 renal; A498 renal; CCRF-CEM leukemia; MOLT-4 leukemia; SNB-75 CNS.
Common to all, as to experiment: NCI-60 one-dose screen, 48 h (100 = growth as untreated, 0 = no growth, -100 = all killed)
Holding throughout (details): 10 µM unless noted

Take `CCN(CC)CC#CCOC(=O)[C@]1(C)CCC[C@@]2(C)[C@H]1CC(C=O)=C1C=C(C(C)C)CC[C@@H]12`: the growth is 40.9% in the experiment with HCT-15 colon; 9.02% (active) in the experiment on HT29 colon; 77.1% in the experiment with SNB-19 CNS; 57.2% with U251 CNS; 45.4% in the experiment on PC-3 prostate; 42.8% with SK-MEL-5 melanoma. The growth in the experiment on UACC-62 melanoma was 68.9%; in the experiment on LOX IMVI melanoma, 73.2%; with SK-MEL-28 melanoma, 87.4%; in the experiment with SK-MEL-2 melanoma it was 88%; with EKVX NSCLC, 77.8%; in the experiment on SN12C renal, 77.6%. The growth in the experiment on UO-31 renal is 52.6%; in the experiment with TK-10 renal, 77.1%; in the experiment with ACHN renal, 86.9%; with CAKI-1 renal it was 101%; with A498 renal, 69.7%; in the experiment on CCRF-CEM leukemia it was 50.4%. Further, the growth in the experiment on MOLT-4 leukemia is 50.1%.

In the case of `CC(C)(C)n1cc(-c2ccnc(NCCCNS(=O)(=O)c3cccc4ccccc34)c2)c(-c2cccc(O)c2)n1`, the growth is -19.5% (active) in the experiment with HCT-15 colon; -20.2% (active) with HT29 colon; 56% with SNB-19 CNS; 27% in the experiment with U251 CNS; 21.1% in the experiment with PC-3 prostate; -20% (active) in the experiment on SK-MEL-5 melanoma. In addition, the growth in the experiment on UACC-62 melanoma is 51.2%; with LOX IMVI melanoma, -45.1% (active); in the experiment with SK-MEL-28 melanoma, -37.2% (active); in the experiment with SK-MEL-2 melanoma, 30.1%; in the experiment with EKVX NSCLC it was 42.3%; in the experiment with SN12C renal it was 36.7%. Moreover, the growth is 74.8% in the experiment with TK-10 renal; 36.7% in the experiment with ACHN renal; 40.4% with CAKI-1 renal; 48% in the experiment with A498 renal; 22.1% in the experiment with CCRF-CEM leukemia; 7.2% (active) with MOLT-4 leukemia.

Regarding `Nc1cc(O)cc2cccnc12`, the growth was 110% with HCT-15 colon; 106% in the experiment on HT29 colon; 79.4% with SNB-19 CNS; 86.7% with U251 CNS; 78.7% in the experiment with PC-3 prostate; 72.4% in the experiment on SK-MEL-5 melanoma. Besides, the growth with UACC-62 melanoma is 89.5%; in the experiment on LOX IMVI melanoma, 51.2%; in the experiment with SK-MEL-28 melanoma, 112%; with SK-MEL-2 melanoma, 110%; in the experiment on EKVX NSCLC, 104%; in the experiment on SN12C renal, 72.5%. In addition, the growth in the experiment on UO-31 renal is 48.1%; in the experiment with TK-10 renal, 104%; in the experiment with ACHN renal it was 77.3%; in the experiment with CAKI-1 renal, 80.1%; with A498 renal, 118%; in the experiment on CCRF-CEM leukemia, 86.6%. Further, in the experiment on MOLT-4 leukemia, the growth was 93%.

Consider `CC/C(Cc1ccccc1)=C(/c1ccc(O)cc1)c1ccc(OCCN2CCCC2)cc1`, for which the growth was -56.2% (active) in the experiment with HCT-15 colon; -22.6% (active) with SNB-75 CNS; 0.126% (active) in the experiment on SNB-19 CNS; -89.1% (active) with U251 CNS; -32.2% (active) in the experiment with PC-3 prostate; -100% (active) in the experiment with SK-MEL-5 melanoma. The growth is -77.7% (active) in the experiment on UACC-62 melanoma; -100% (active) in the experiment with LOX IMVI melanoma; -84.5% (active) with SK-MEL-28 melanoma; -52.3% (active) with SK-MEL-2 melanoma; -21.4% (active) in the experiment with EKVX NSCLC; -11.6% (active) in the experiment with SN12C renal. In addition, the growth with UO-31 renal was -79.8% (active); in the experiment with TK-10 renal, 13.1%; in the experiment on ACHN renal, -68.5% (active); in the experiment on CAKI-1 renal, -72.4% (active); with A498 renal, 54.9%; with CCRF-CEM leukemia, -33.3% (active). For the same molecule, the growth in the experiment with MOLT-4 leukemia was -22.7% (active).

In the case of `Brc1cccc(-c2cc(-c3ccc4c(c3)OCCO4)[nH]n2)c1`, the growth was 15.9% [25 µM] with HCT-15 colon; 1.56% [25 µM] (active) in the experiment with HT29 colon; 34% [25 µM] in the experiment on SNB-19 CNS; 22% [25 µM] in the experiment with U251 CNS; 26.3% [25 µM] with PC-3 prostate; 10% [25 µM] with SK-MEL-5 melanoma. In addition, the growth in the experiment with UACC-62 melanoma is 36.8% [25 µM]; in the experiment on LOX IMVI melanoma, 34% [25 µM]; in the experiment on SK-MEL-28 melanoma, 59.7% [25 µM]; in the experiment with SK-MEL-2 melanoma, 35.8% [25 µM]; with EKVX NSCLC, 20.3% [25 µM]; with SN12C renal it was 33.7% [25 µM]. In addition, the growth with UO-31 renal is 35% [25 µM]; in the experiment on TK-10 renal it was 59% [25 µM]; with ACHN renal, 41.4% [25 µM]; with CAKI-1 renal, 25.7% [25 µM]; in the experiment on A498 renal it was 7.77% [25 µM] (active); with CCRF-CEM leukemia it was 19.5% [25 µM]. For the same molecule, in the experiment with MOLT-4 leukemia, the growth was 50.4% [25 µM].

Turning to `O=C(CN1CCN(c2cc3c(cc2F)c(=O)c(C(=O)N/N=C/c2ccccc2)cn3C2CC2)CC1)N/N=C\c1ccccc1`, the growth with HCT-15 colon was 53.9%; with HT29 colon, 73.4%; in the experiment with SNB-19 CNS, 74%; in the experiment with U251 CNS, 83.7%; in the experiment with PC-3 prostate it was 50%; in the experiment on SK-MEL-5 melanoma, 83%. Further, the growth with UACC-62 melanoma is 71.4%; in the experiment on SK-MEL-28 melanoma, 88.9%; with SK-MEL-2 melanoma, 86.1%; with SN12C renal it was 65.7%; with UO-31 renal, 53.3%; with TK-10 renal it was 89.1%. The growth in the experiment with ACHN renal was 72%; with CAKI-1 renal, 78.1%; in the experiment with A498 renal it was 78.7%; with CCRF-CEM leukemia it was 60.9%; with MOLT-4 leukemia, 42.7%.

Take `O=C1O[C@H]([C@H](O)CO)C(O)=C1O`: the growth with HCT-15 colon was 103%; in the experiment on HT29 colon, 105%; in the experiment with SNB-19 CNS, 95.8%; in the experiment with U251 CNS, 101%; in the experiment with PC-3 prostate it was 96%; in the experiment with SK-MEL-5 melanoma it was 104%. Moreover, the growth is 98.1% with UACC-62 melanoma; 94.8% in the experiment on LOX IMVI melanoma; 117% with SK-MEL-28 melanoma; 104% in the experiment with SK-MEL-2 melanoma; 104% in the experiment with SN12C renal; 99.8% in the experiment on UO-31 renal. Also, the growth with TK-10 renal was 104%; in the experiment on ACHN renal, 93.9%; with CAKI-1 renal, 87.1%; in the experiment with A498 renal, 94.3%; in the experiment with CCRF-CEM leukemia, 109%; in the experiment on MOLT-4 leukemia, 107%.

Regarding `Cc1cc(N/N=C/c2nc(-c3ccc(Cl)cc3)oc2C)c2cc(Br)ccc2n1`, the growth in the experiment with HCT-15 colon was -20.3% (active); with HT29 colon, -45.8% (active); with SNB-19 CNS, 41.6%; in the experiment with U251 CNS it was -33.3% (active); in the experiment with PC-3 prostate, 80.2%; in the experiment with SK-MEL-5 melanoma it was 91.9%. In addition, the growth in the experiment on UACC-62 melanoma is 58.2%; in the experiment on LOX IMVI melanoma it was -43.4% (active); in the experiment on SK-MEL-28 melanoma, 17.5%; with SK-MEL-2 melanoma it was 108%; in the experiment with EKVX NSCLC, 86.4%; in the experiment with SN12C renal, 20.5%. The growth is 55.9% with UO-31 renal; 25.2% in the experiment on TK-10 renal; 75.8% in the experiment with ACHN renal; 90% with CAKI-1 renal; 92.6% in the experiment on A498 renal; 4.11% (active) in the experiment with CCRF-CEM leukemia. In the experiment on MOLT-4 leukemia, the growth is 15%.
